Compound activity: PubChem, National Center for Advancing Translational Sciences (NCATS)
Shown are actives, neighbours in structure and some others; about 1.6% of the full set was active somewhere.
p53ts 32C tox = cytotoxicity in p53ts cells at permissive temperature | H1299-p53A138V at 32C, ATP luminescence viability, 24 h | Potency, µM (titrated, usually from 46.1 µM), for inactives: at the top dose activity change, negative = cytotoxicity, usual class: cytotoxic | 130,000 tested, 0.93% active;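 note: 0% = DMSO and -100% = full killing by reference compound; nearly all actives have a fitted effect of over 55% in size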
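Viability by ATPlite luminescence after 24 h compound treatment (up to 46 uM) at the permissive 32C. Cells are H1299 carrying p53 A138V. Scale runs from DMSO basal to 100 uM tamoxifen as full kill; AC50 from Hill fits.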
p53ts 39C kill = cytotoxicity in p53ts cells at nonpermissive temperature; H1299-p53A138V viability at 39C, ATP luminescence, 24 h; Potency, µM (top dose mostly 46.1 µM), without a hit: top-dose activity change, negative = cell killing, actives largely listed as cytotoxic; 130,000 tested, 1.5% active; AID 902; note: % is set by controls: 0 for no effect and ±100 for the full control effect; nearly all actives have a fitted effect of over 55% in size
Imprint erasure = inducers of genomic imprint erasure in mouse ES cells | AID 1948 | Potency, µM (highest dose often 60.7 µM), for inactives: at the highest dose activity change, positive = activation, hits mostly activators | 110,000 tested, 0.02% active | mouse ES Peg3-LacZ reporter, beta-gal luminescence, 40 h
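Imprint erasure is scored as LacZ activity from the silenced maternal Peg3 allele in feeder-free female ES cells cultured 40 h with LIF. Luminescence is normalized to in-plate negative controls and fitted to the Hill equation.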
An asterisk follows results filed as active; [ ] = remark or other dose. Calls come from the whole dose curve; as a rule, active = well fitted curve in the direction sought with a large enough effect; inconclusive = small, poorly fitted or top-dose-only effect, or another doubt; inactive = no such curve, though single readings can be large; an effect the other way counts as inactive or inconclusive. Potency is the fitted concentration of half-maximal effect.

Screening Cc1cccc(O)c1 returned Imprint erasure 3%.
COc1ccc(-c2oc3ncn4nc(COc5ccc(Cl)cc5)nc4c3c2-c2ccc(OC)cc2)cc1 was read as p53ts 32C tox -3%, p53ts 39C kill 14% and Imprint erasure -3%[10.9 µM].
For C/C(=N/Nc1ccc2ccccc2n1)c1ccccc1O the results were p53ts 32C tox 3.2µM*, p53ts 39C kill 2.5µM* and Imprint erasure -56%[10.9 µM].
`N#CC1=C(N)Nc2nc3ccccc3n2C1c1ccc(F)cc1` (configuration not stated) gave p53ts 39C kill 9%.
O=C(NCc1ccc2c(c1)OCO2)c1ccccn1 was read as p53ts 32C tox -8%, p53ts 39C kill 4% and Imprint erasure -37%.
Screening Cc1c(CCC(=O)NCCc2ccccc2)c(=O)oc2c(C)c(O)ccc12 returned p53ts 32C tox -1%, p53ts 39C kill 7% and Imprint erasure -4%[10.9 µM].
CCN1C(=O)[C@H]2[C@H]3[C@H](O)[C@H](O)C/C(=N/O[C@@H](C)c4cc(-c5c(C)cc(C)cc5C)no4)[C@@H]3CC[C@@H]2C1=O was read as p53ts 32C tox 8%[9.22 µM] and p53ts 39C kill -7%[9.22 µM].
`Cc1oc2ccc(O)c(CN(C)Cc3ccccc3)c2c1C(=O)Nc1cccc(C(F)(F)F)c1` gave p53ts 32C tox 14µM*, p53ts 39C kill 20µM* and Imprint erasure -8%[10.9 µM].
`COc1ccc(NC(=O)c2cc3ccccn3n2)cc1` gave p53ts 32C tox 10µM*, p53ts 39C kill 7.9µM* and Imprint erasure -86%.
`Cc1ccc(S(=O)(=O)Nc2cccc(-c3ccc(N4CCCC4)nn3)c2)c(C)c1` gave p53ts 32C tox 7%, p53ts 39C kill -5% and Imprint erasure -8%[10.9 µM].
CC(=O)OC[C@H]1O[C@@H](O/N=C\[C@@H](C)[C@H](OCc2ccccc2)C(C)C)[C@H](OC(C)=O)[C@@H](OC(C)=O)[C@H]1OC(C)=O was read as p53ts 32C tox 9%[9.22 µM] and p53ts 39C kill 8%[9.22 µM].
For CCOc1ccc(-n2c(SCC(=O)N3CCCCCC3)nc3c([nH]c4ccccc43)c2=O)cc1 the results were p53ts 32C tox 4%, p53ts 39C kill -28% and Imprint erasure 17%[10.9 µM].
Clc1ccc(OCc2nc(-c3ccccn3)no2)c(Br)c1 was read as p53ts 32C tox 13µM*, p53ts 39C kill 13µM* and Imprint erasure -81%.
For COc1ccc(Nc2cc(C(=O)NCCCN(C)C3CCCCC3)c3ccccc3n2)cc1 the results were p53ts 32C tox -5%, p53ts 39C kill 13µM* and Imprint erasure -12%[10.9 µM].
Screening O=C(Nc1ccc(N2CCCCC2)c(C(=O)O)c1)c1ccco1 returned p53ts 32C tox 3%, p53ts 39C kill 7% and Imprint erasure 7%.
Screening COc1ccc(C(=O)Nc2ccc3c(c2)nc2n3CCSC2)cc1 returned p53ts 32C tox 5µM*, p53ts 39C kill 6.3µM* and Imprint erasure -13%.
`CCNC(=O)C1CCN(c2nnc(C)c3c(C)n(-c4ccc(OC)cc4)nc23)CC1` gave p53ts 32C tox 2%, p53ts 39C kill 4% and Imprint erasure -6%[10.9 µM].
`COc1cccc(NC(=O)CSc2nnc(-c3ccc(C)cc3)o2)c1` gave p53ts 32C tox -22%, p53ts 39C kill inconclusive and Imprint erasure -85%.
For Cc1cc(C)c(NC(=O)Cn2nnc3sc4c(c3c2=O)CCC(C(C)(C)C)C4)c(C)c1 (configuration not stated) the results were p53ts 32C tox inconclusive, p53ts 39C kill 13µM* and Imprint erasure -11%[10.9 µM].
CC(/C=C/C=C(C)/C=C/C(=O)O)=C\C=C\C=C(C)\C=C\C=C(C)\C=C\C(=O)O was read as p53ts 32C tox 5%[1.84 µM], p53ts 39C kill 8% and Imprint erasure -39%.
For COc1cccc(NC(=S)N/N=C2/CCCCc3ccccc32)c1 the results were p53ts 32C tox inconclusive and p53ts 39C kill 22µM*.
For Cn1cc(SCC(=O)NCc2ccc3c(c2)OCO3)c2ccccc21 the results were p53ts 32C tox -15%, p53ts 39C kill 6% and Imprint erasure -87%.
`CCn1cc2nc(SCc3ccccc3F)n(Cc3ccc(C)cc3)c(=O)c2n1` gave p53ts 32C tox 6%, p53ts 39C kill -14% and Imprint erasure -7%[10.9 µM].
`O=C(O)c1c(-c2c3ccc(=O)cc-3oc3cc(O)ccc23)cc2ccccc2c1-c1ccccc1` gave p53ts 32C tox 4%[9.22 µM], p53ts 39C kill 16%[9.22 µM] and Imprint erasure 4%[10.9 µM].
Screening C#C[C@]1(O)CC[C@@H]2[C@H]3CCC4=Cc5oncc5C[C@]4(C)[C@@H]3CC[C@@]21C returned Imprint erasure -6%[16.8 µM].
